Z-score data for 108 sequences are collected here from PubChem BioAssay AID1508600 (Functional Genomics Laboratory (NCATS/FGL), 2020).

The campaign covered roughly 53,000 sequences. About 3,700 (7%) were called active.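 How the source made its calls: active means gene knockdowns whose robust z-score for IL-1 alpha signal is at least 2 or at most -2, so actives lie on both sides; inactive means the rest.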 The full list was thinned out, with actives kept by preference.

A short description of this test: Components of the Cytosolic LPS Sensing Pathway: Gene Identification via Genome-wide siRNA Screen.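 Further: robust z of the log signal after scaling to non-targeting control siRNA wells of the plate.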 Conditions: RAW264.7 macrophages, IL-1a HTRF, actives lie on both sides, screened at 100 nM (by protocol), cells primed 5 h with Pam3CSK4 first. Summed up: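 Using IL-1a HTRF as read-out, the screen measured release from RAW264.7 cells after 48h siRNA knockdown (100 nM), 5 h Pam3CSK4 priming and 24 h cytosolic LipidA. Values were expressed relative to negative-control wells as robust z-scores.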
On the technique in general: Time-resolved FRET reads energy transfer from a long-lived donor to a nearby acceptor.
In the case of GGGAUAUGUGACUAUGUUATT against Slc5a7, the z-score is -0.138 (inactive). Take GCUAUGAAGAAAAAUCGGATT against Mettl21e: the z-score is 0.362 (inactive). The same measure for GGGAGUUACUAACCACUUCTT against Gja3: -2.05 (active); for GCGAGAGUUUUUCUUCAACTT against Hoxc11: 0.385 (inactive); for GGGCAGAGGCAUUUCUGUATT against Psg23: 1.76 (inactive). As to CGAUCUAGUCCGCCAUUACTT against Lck, the z-score was -1.3 (inactive). The same measure for GCAGGUGGUACGCAGACUATT against Ulk1: -0.0204 (inactive); for GGUGCUGAUGAAGUUCAUGTT against Ap1b1: 1.47 (inactive); for “GCAAGGAUCCACGCUUUUCTT against Ckmt2”: 1.34 (inactive). The same measure for GGGUAGUUUUGACUUUGUUTT against Schip1: 0.472 (inactive). The same measure for GCAUUUCACCGUCAUGAACTT against Ttll12: -2.55 (active). For GCUGGGAUGGUAUCGUUUCTT against Ripk2, the z-score was 0.559 (inactive). The same measure for GCCUUCUGGCAAGAAUCUUTT against Krtap9-3: 1.21 (inactive); for GCUCAAAUAACUCCACCACTT against Pola1: -1.73 (inactive). The same measure for CGAGAGGUUUGUCCAUAGATT against Tac4: -0.86 (inactive); for GUGUGCUUGAUGGAGACCATT against Riiad1: 2.25 (active). To GGCCAGACACAGGUAGACATT against B9d2 belongs -1.85 (inactive); to GGCAAUGAGUUCUGGAGUGTT against Capn8, -0.928 (inactive); to CCAACUUCGAUGCUGAGAGTT against Anxa2, -1.8 (inactive). As for GGAAUCAUGCUGAAAGAGATT against Apom, the z-score is -0.123 (inactive). In the case of GGAACUGCUUACGAAAUACTT against Lama4, the z-score is -2.33 (active). To GGCUUUAAUCCUAACCCUATT against Zfp3 belongs -0.658 (inactive). With GCAGUAUGGGACUAUGCUUTT against Cp, the z-score was -0.0969 (inactive). The same measure for GGGUGAGAAAAUUCACGAGTT against Tubg2: 0.536 (inactive). On to GGAACGAACUCAUUAAAACTT against Abhd3, for which the z-score is -0.736 (inactive). To GCUUAUUUGUGGUACACGGTT against D030056L22Rik belongs 0.112 (inactive); to CGGGUGCUAAAAUGUCUAUTT against Khdrbs2, 2.81 (active). The same measure for GGUGUAUCGGAACAGUGAGTT against Det1: -2.8 (active); for GCAGUAUGAGGUAAAUUAUTT against Amer3: 1.05 (inactive).

On to GGUGAUCACUCUCUCUGAATT against Olfr187, for which the z-score was -0.975 (inactive). For the sequence GGUGAACCUCAAUAAUAUCTT against Tmod4, the z-score is 0.274 (inactive). Turning to GGGUGAGAUAGGAAAGUGGTT against Rab43, the z-score is -0.111 (inactive).

As to GGACCUCAACAUCCAGAGATT against Sema6b, the z-score is -0.217 (inactive). The same measure for CCUCUAGAUAGUGUUAGAGTT against Smarcd1: -2.19 (active); for GGAAUUCAUACCCUUGUUGTT against B3gnt5: -0.486 (inactive); for GGGCAAAUUAUGCUGUCAUTT against Tomm20: -1.7 (inactive). Consider GGCCCAAGAGCAUUCUGGATT against Slc25a19, for which the z-score is 0.552 (inactive). As to GGCACACACAUCAAAAGGATT against A530021J07Rik, the z-score was -2.63 (active).

GGCCAGAAGAUCUUCACCATT against Furin: the z-score is 0.449 (inactive). With GGGCCAUCUCUCAAUUAUGTT against Gga2, the z-score is 1.93 (inactive). As to GGGCUGAUGAGCAAAGCAUTT against Setd4, the z-score is -1.01 (inactive). To GCUUGUGCUGAAUUACACCTT against Vps35 belongs 2.11 (active); to CCCAGGGUACCUCACAUCUTT against Nrp1, -0.595 (inactive). With GCUGUGUAUGUAUUUCAUGTT against Rnf128, the z-score was 0.549 (inactive). To GGCCCAUAUCUGCUCUCAUTT against Ssc5d belongs -2.04 (active); to GGCAAACUUAUCUUCUUCUTT against Ahsa1, -1.89 (inactive); to GGGACCUUUCCUGACCUAUTT against Ppdpf, -0.362 (inactive). To GGAAAUAAACAAGUCCCACTT against Urm1 belongs 0.465 (inactive); to GGUAUUGAGUGAUAACUACTT against Klhdc7a, 1.29 (inactive); to GGACAAUCUGAUUCAAGUATT against Ms4a2, 0.104 (inactive). To GGAAGGAGAAAGAGUAUGATT against Mnt belongs 0.525 (inactive); to GCCAUGUCAAUCAAUCACUTT against Nucks1, -2.57 (active); to GGAUUCACGUAAGAUUGACTT against Prl6a1, 0.0592 (inactive). Turning to CCGCCUAGCUGAUCUUGUGTT against Aldh1b1, the z-score was -0.495 (inactive). The same measure for GGAUUUAGAUCACUUGGAGTT against Tmem68: -0.811 (inactive); for GCUAGGUGGGCAACUGUAUTT against Lpar3: 2.12 (active). To GGAGGACAUGGACACAGUCTT against Slc39a7 belongs -0.805 (inactive). The same measure for GGCUACAUUGUCUCAUUGUTT against Opn1mw: -0.59 (inactive); for GGCCAAAAAAACAUACAAGTT against Zbtb21: 4.91 (active); for GGAUCUCAAUGUUCACUUGTT against Bpifb2: -0.817 (inactive). As for GCAUCACGUAUGUGAUUUGTT against Dmrtc1a, the z-score is -0.569 (inactive). The same measure for GGAUUAGACUGUCUUCAGCTT against Rnf144a: -0.496 (inactive). The same measure for GGGCUUGAUUGUGAAAGAATT against Tlr12: -1.82 (inactive).

With CCAUGUCAAUAUAGCUGUCTT against Igfbpl1, the z-score is 2.25 (active). To CCUGAUGCACUACUCGUCUTT against Dmbx1 belongs -0.131 (inactive); to GGGACUUUCGUAAUAAACCTT against Lman1, -1.26 (inactive); to GGGAGCUAGCAAAAUCGGATT against Eif4g3, 0.714 (inactive).

As to GUUACUUUGAUGUUGUCUATT against Pdgfrl, the z-score was 0.817 (inactive). To CCUACAGUACUUCAAGCGGTT against Hip1 belongs -1.37 (inactive). Turning to GGAUAUGCCUCCCUUGAUGTT against Gstt3, the z-score was -2.4 (active). To GGAAAUGCUUCUGAGCUAGTT against Desi2 belongs 1.71 (inactive); to GGUGAUUCCAUUACCUAGUTT against Pde12, 0.572 (inactive). In the case of “GGCUGGUCUCCAAACCCAATT against F13b”, the z-score was 0.229 (inactive).

For GCGAAGUCAUCAAAUUUUCTT against Abcb11, the z-score was 0.622 (inactive). Regarding CCUUCCUGUUGUCAUGAGATT against Eipr1, the z-score was -0.868 (inactive).

For the sequence GGUGAAAAGAUGCAGGUGATT against Atp1a3, the z-score was -1.1 (inactive). For the sequence CGUGUAUCGUUGUCUGAAUTT against Donson, the z-score was 2.75 (active). To GGAUGAGUCUUUCUAGUUATT against Nipa1 belongs -0.337 (inactive); to CCUCAUGCAGUUAAAUAUGTT against Kera, -1.56 (inactive).

Take GGCAACUUUGAAGUCUUGATT against Dntt: the z-score was -0.488 (inactive).

As for GCUACACCCUCUGUGAGUUTT against Csrnp2, the z-score was -2.07 (active). Consider “CCGCAUUUCAGACAUAGGCTT against Olfr248”, for which the z-score is -0.729 (inactive). To AGCAGAAAAAGGAAGGCCATT against Xlr3c belongs 0.733 (inactive); to GCUUCGAGUUACAAUGUCATT against Fbxw15, -0.912 (inactive). To CGAUUCCAACAAGAAAGUGTT against Togaram2 belongs 0.649 (inactive); to GCUCCUGGGAUACGUAUUATT against Abhd16a, -2 (active); to GGAGCUAUACUGCUUUUCCTT against Mtmr7, 1.61 (inactive). Turning to GCACUAGCUAAUAAUGCAATT against Oxsm, the z-score is -1.54 (inactive). To GGUCCAUGCUCUCAUGAGUTT against Batf2 belongs -1.34 (inactive). To CCCUCCGUGUUUUUAAGAUTT against Tbl2 belongs 0.176 (inactive). For GCUUUCUUACCAAGAGUCATT against Vsig8, the z-score is -2.89 (active). With GGAAUGGAUAAAAACAUUGTT against Tank, the z-score is 1.27 (inactive). The same measure for GUCAAAGAGUUUCAGCAUCTT against Foxl1: 0.664 (inactive); for GCCUGCACUGUUGAACUAGTT against Tomm40l: -1.09 (inactive); for GGAGAAUUAACUGUUCCUCTT against Kcnmb2: 2.23 (active).

As to GGAGUAGUAGCUAUUAUAUTT against Kctd9, the z-score is 1.89 (inactive). To GGCACUACUAAGAACCUUATT against Tmem69 belongs 0.728 (inactive); to GGAGUUCACUGUGCUGAUGTT against Ppbp, -0.536 (inactive); to GGACACAUGGAAGAGGAUUTT against Rnf139, 0.513 (inactive). For GGCCGGAGCUUACGAUUUUTT against Camk2d, the z-score was 0.309 (inactive). Consider CCAGAGCUUAUUGAGAUGCTT against Myh4, for which the z-score was -0.475 (inactive). In the case of GGAAUCAAACUGGAUUGAUTT against Pi4k2b, the z-score was 2.01 (active). The same measure for GCUGAAAGAAUUCGUGGACTT against Phf2: 1.69 (inactive). To GGAAAAAUGGUCUGUAAAATT against Adck2 belongs 0.508 (inactive).

For CCUUAAACAGCUUUUCAGATT against Dync2h1, the z-score is 0.472 (inactive).

Consider GCAUCUGGUAAAAGGAGCATT against Rpap1, for which the z-score was 0.956 (inactive). Consider GGCAGAGCCAGGAUGUCUUTT against Msmb, for which the z-score was -1.2 (inactive).

For the sequence GGAGCUGAGGAAAAAGAUUTT against Uhrf1, the z-score is -0.993 (inactive).
